# Compound activity: PubChem, National Center for Advancing Translational Sciences (NCATS)
# AmpC inh no detg: qHTS Inhibitors of AmpC Beta-Lactamase (assay without detergent); AmpC nitrocefin hydrolysis, absorbance 480 nm, 0.0001% Triton; Potency, µM (titrated, usually from 57.1 µM), most hits filed as inhibitors; actives 0.52% (n = 330,000); AID 485341, 2010; also: nearly all actives have a fitted effect of over 20% in size
# Target sequence (P00811 whole entry, looked up): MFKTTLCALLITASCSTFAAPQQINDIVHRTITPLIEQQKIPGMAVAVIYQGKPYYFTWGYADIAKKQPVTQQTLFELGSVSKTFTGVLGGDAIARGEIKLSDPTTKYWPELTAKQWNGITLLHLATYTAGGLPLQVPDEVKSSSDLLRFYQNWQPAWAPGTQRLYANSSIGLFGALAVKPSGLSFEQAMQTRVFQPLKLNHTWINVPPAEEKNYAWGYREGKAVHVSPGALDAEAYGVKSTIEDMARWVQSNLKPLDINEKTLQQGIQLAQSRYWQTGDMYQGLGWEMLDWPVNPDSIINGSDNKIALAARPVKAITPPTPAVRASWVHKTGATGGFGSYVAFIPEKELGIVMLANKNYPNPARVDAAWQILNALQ
#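 20 mM phosphate pH 7.0 + 0.01% (detergent screen) or 0.0001% Triton X-100; 5.3 nM AmpC reagent; cpd preinc 15 min RT; nitrocefin (800 uM stock) to start; A480 q20 s × 4 min; Activity was normalised to no-enzyme and no-compound control wells.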
# HCV inh: qHTS Assay for Inhibitors of Hepatitis C Virus (HCV). Huh7.5.1 HCVcc-Cre infection, luciferase reporter, 44 h. actives 3.4% (n = 340,000). Potency, µM (top dose mostly 41.8 µM), usual class: inhibitors
#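 After 44 h co-culture of compound, cells and HCVcc-Cre (~0.5 moi), substrate is added for 15 min at room temperature and luciferase measured over 15 sec. Cells were seeded at 1,000/well and pre-cultured 4 h.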
# AmpC inh detg: qHTS Inhibitors of AmpC Beta-Lactamase (assay with detergent); P00811; AmpC hydrolysis of nitrocefin, absorbance 480 nm, 0.01% Triton; Potency, µM (top dose mostly 114 µM), actives largely listed as inhibitors; actives 0.041% (n = 370,000); also: nearly all actives have a fitted effect of over 25% in size
#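 AmpC (5.3 nM in the dispensed reagent) in 20 mM phosphate pH 7.0 with 0.01% (detergent screen) or 0.0001% Triton X-100 was preincubated with compounds for 15 min at room temperature. Nitrocefin was then added from an 800 uM solution, and hydrolysis was followed at 480 nm.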
# Pf growth 48h: Primary qHTS for delayed death inhibitors of the malarial parasite plastid, 48 hour incubation; actives 5.9% (n = 310,000); P. falciparum luciferase growth in erythrocytes, 48 h; AID 504832, 2011; Potency, µM (titrated, usually from 28.7 µM), usual class: inhibitors
#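 A one-generation exposure of luciferase-tagged malaria parasites in RPMI 1640/Albumax erythrocyte culture, 37 C and 5% CO2. Inhibition is inferred from decreased luminescence after adding detection reagent.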
# Pf growth 96h: Primary qHTS for delayed death inhibitors of the malarial parasite plastid, 96 hour incubation; P. falciparum luciferase reporter growth, 96 h; Potency, µM (highest dose often 28.7 µM), hits mostly inhibitors; actives 6.9% (n = 320,000); AID 504834, 2011
#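 Delayed-death screen, second-generation endpoint: infected erythrocytes, 2% hematocrit, 0.05% parasitemia final; 96 hours at 37 C, 5% CO2; luciferase detection reagent; luminescence decrease equals reduced growth.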
# AMA1 RON2 block: qHTS for Inhibitors of AMA1-RON; Towards Development of Antimalarial Drug Lead: Primary Screen. AlphaScreen AMA1-biotinylated RON2 peptide binding. AID 720542, 2013. Plasmodium falciparum AMA1 (3D7) - RON2 peptide interaction. actives 0.2% (n = 360,000). Potency, µM (titrated, usually from 58.2 µM), hits mostly inhibitors; also: nearly all actives have a fitted effect of over 45% in size
#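 AMA1 (3D7) with his tag at 25 nM final met compounds first, then biotinylated RON2 peptide at 25 nM; detection used donor plus acceptor beads, 10 µg/mL apiece, read by AlphaScreen after 30 min at room temperature.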
# Hits are given with their value; - = inactive; ? = inconclusive; . = no result shown; [ ] = remark or other dose. Compounds with a hit are over-represented: about 11% of the library has one in this group of screens. Calls follow the shape of the dose curve; as a rule, active = well fitted curve in the direction sought with a large enough effect; inconclusive = small, poorly fitted or top-dose-only effect, or another doubt; inactive = no such curve, though single readings can be large; an effect the other way counts as inactive or inconclusive.
SMILES,AmpC inh no detg,HCV inh,AmpC inh detg,Pf growth 48h,Pf growth 96h,AMA1 RON2 block
Cc1nc2ccccn2c1C(=O)N/N=C/c1ccccc1,-,-,-,-,-,-
COc1ccc2c(CNCc3cccs3)c(C(=O)O)n(Cc3ccccc3F)c2c1,.,.,-,.,.,.
COc1ccc(N(CC(=O)Nc2ccc(C)c(C)c2)S(=O)(=O)c2c(C)noc2C)cc1,-,?,-,-,?,-
Cc1cc(S(=O)(=O)N2CCCC2)ccc1OCC(=O)NCc1ccco1,-,-,-,-,.,-
CCOc1ccc(N=Nc2ccc(O)c3ncccc23)cc1,-,7.9µM,-,0.74µM,-,-
CC1CCN(S(=O)(=O)c2ccc3c(c2)N(CC(=O)NCCCN2CCCC(C)C2)C(=O)CO3)CC1 (centres undefined),-,-,-,-,12µM,-
Cc1ccc(OCCC(=O)N(CCC(C)C)c2c(N)n(Cc3ccccc3)c(=O)[nH]c2=O)cc1,-,-,?,10µM,?,-
CN(C)Cc1c(O)ccc2oc(Cc3ccccc3)cc12,-,?,-,0.41µM,-,-
COc1cccc(Cn2c(=O)n(-c3ccc(Br)cc3F)c(=O)c3sc4ccccc4c32)c1,.,.,-,.,.,.
O=C(CSc1nnc(-c2c[nH]c3ccccc23)o1)N1c2ccccc2CCc2ccccc21,-,7.94µM,-,?,-,-
COc1ccccc1N1CCN(Cc2ccc(OC)c(OC)c2OC)CC1,-,-,?,.,?,-
CC(=O)N1/C(=C/c2ccc(N(C)C)cc2)C(=O)c2ccccc21,-,-,-,-,?,28.2µM
O=C1NC(=O)C(c2cn(-c3ccccc3)nc2-c2ccc(F)cc2)N1 (centres undefined),-,-,-,4.65µM,?,-
Cc1ccccc1NC(=O)C(=Cc1ccc(C(=O)O)cc1)C(=O)Nc1ccccc1C,-,?,-,3.7µM,?,-
CCCCOc1ccc(NC(=O)CSc2ccc(C(=O)O)cn2)cc1,.,.,-,.,.,.
Clc1ccc2nc(Nc3ccccc3Cl)nc(-c3ccccc3)c2c1,.,.,-,.,.,.
CN(C)CCNc1oc(COc2ccc(-c3ccccc3)cc2)nc1C#N,-,10µM,-,?,.,-
COc1ccc(CNC(=O)CN(CC2CCCO2)C(=O)CNS(=O)(=O)c2ccc(F)cc2)cc1 (centres undefined),-,-,-,-,10.4µM,-
COc1ccc(/C=C\c2onc(C)c2S(=O)(=O)N2CCC(C(=O)NCc3ccco3)CC2)cc1,-,-,-,?,13.1µM,-
COc1ccc(OCC(=O)Nc2ccc(N3CCN(C(=O)c4ccco4)CC3)cc2)cc1,-,-,-,-,-,-
Cc1ccc(-c2nnc(Nc3ccc4c(c3)OCO4)c3ccccc23)cc1S(=O)(=O)NCCO,-,-,-,3.29µM,?,-
O=C(Cc1c(Cl)cccc1Cl)NCCc1ccc(Cl)cc1,-,-,-,-,-,-
COc1ccc(NS(=O)(=O)c2ccc3c(c2)CCN3C(=O)CCC(=O)O)cc1Cl,.,.,-,.,.,.
CCN(CC)C(=O)CSc1nc2ccccc2c(=O)n1CC,-,-,-,.,?,-
Oc1[nH]c2ccc(Br)cc2c1N=Nc1ccc(C(F)(F)F)cn1,-,?,-,?,9.3µM,-
SMILES,AmpC inh no detg,HCV inh,AmpC inh detg,Pf growth 48h,Pf growth 96h,AMA1 RON2 block
COc1cc2nc(C)sc2cc1SC,-,?,-,.,.,-
CN(C)c1ccc(CN(C(=O)/C=C/c2ccco2)C2CCS(=O)(=O)C2)cc1 (centres undefined),-,?,-,-,?,-
COc1cccc(CNC(=O)c2ccc(Cn3c(SCc4ccccc4)nc4cccnc43)cc2)c1,.,.,-,.,.,.
CCOc1cc(/C=N/NC(=O)c2ccccc2OCc2ccc(F)cc2)ccc1O,-,?,-,8.3µM,?,-
CC(=O)Nc1cccc(OCCCNC(=O)c2ccc(C(C)(C)C)cc2)c1,-,10µM,-,-,?,-
COc1ccc(S(=O)(=O)NCC(=O)N(CC(=O)NCC2CCCO2)c2ccccc2C)cc1 (centres undefined),-,-,?,-,-,-
CCOC(=O)[C@H]1[C@H]2COc3ccc(Cl)cc3[C@@H]2N2C(=O)c3cc(Cl)ccc3NC(=O)[C@@]12C,-,?,-,?,10µM,-
COc1cccc2cc(-c3nnc(Nc4ccccc4C)s3)c(=O)oc12,.,.,-,.,.,.
CCc1ccc(OCc2ccc(C(=O)NCc3ccccn3)o2)cc1,-,-,-,?,10µM,-
O=C(Nc1ccc(Cl)cc1Cl)c1cc(S(=O)(=O)N2CCc3ccccc32)ccc1F,.,.,-,.,.,.
O=C(Nc1ccc(NC(=O)c2cccs2)cc1)c1ccco1,-,-,-,.,-,-
COc1ccccc1NC(=O)Nc1nc(CC(=O)NCc2ccccn2)cs1,?,?,-,-,-,-
O=[N+]([O-])c1cc(C(F)(F)F)ccc1N1CCCC(O)C1 (centres undefined),-,-,-,-,-,-
Cc1cccn2c(=O)c(/C=C(\C#N)C(=O)NCc3ccco3)c(N3CCCCCC3)nc12,-,?,-,?,?,-
CC(=O)NC(CCS(C)(=O)=O)C(=O)Nc1cccc2ccccc12 (centres undefined),4.5µM,-,?,-,-,-
CC(C)NC(=O)CN1C(=O)c2cccnc2Sc2ccccc21,.,.,-,.,.,.
COc1cc(NC(=O)c2ccno2)cc(C(=O)Nc2cccc(C(F)(F)F)c2)c1,-,?,-,?,?,-
N=c1c(-c2nc3ccccc3[nH]2)cc(C(=O)c2cccs2)nn1-c1ccccc1,-,-,-,?,?,-
